Key:
Experiment in all cases: DAPPL (digital affinity profiling via proximity ligation, sequencing); 10 mM Tris-HCl pH 7.5, 50 mM NaCl, 1 mM DTT, 4% glycerol, room temperature, 30 min; GST-TFs on glutathione beads, 16-mer random dsDNA library, 0.1% formaldehyde crosslink after washing; high values mean tight binding
Details in all cases: protein: recombinant; tags: N-terminal GST; dsDNA, one strand shown
FEV = biological target: T1, FEV (Homo sapiens, UniProt Q99581 1-238)
T1 sequence: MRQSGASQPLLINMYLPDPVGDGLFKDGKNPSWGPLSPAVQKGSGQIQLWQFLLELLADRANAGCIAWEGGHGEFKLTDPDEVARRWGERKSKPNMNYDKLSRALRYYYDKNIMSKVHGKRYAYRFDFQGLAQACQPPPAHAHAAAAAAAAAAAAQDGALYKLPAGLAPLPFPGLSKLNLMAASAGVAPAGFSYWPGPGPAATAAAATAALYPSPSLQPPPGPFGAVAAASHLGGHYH
Procedure, shortened: (§1)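 After expression in yeast as GST fusions, human transcription factors were bound to glutathione beads, DNA-barcoded and mixed with a tag-only sample. The pools were incubated with 200 nmole of a 16-mer random double-stranded DNA library in Tris/NaCl/DTT/glycerol buffer (30 min, room temperature), washed and crosslinked with 0.1% formaldehyde. Proximity ligation with BsaI/T4 ligase ran for 1 h at 37 °C, before PCR amplification and sequencing on an Illumina NextSeq500. Binding signal is a hexamer's read frequency for a factor divided by its frequency for the tag-only sample.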

ETV5 = ETV5 (Homo sapiens, UniProt P41161 1-510)
Procedure, shortened: as §1

SPIC = biological target: T2, SPIC (Homo sapiens, UniProt Q8N5J4 1-248)
T2 sequence: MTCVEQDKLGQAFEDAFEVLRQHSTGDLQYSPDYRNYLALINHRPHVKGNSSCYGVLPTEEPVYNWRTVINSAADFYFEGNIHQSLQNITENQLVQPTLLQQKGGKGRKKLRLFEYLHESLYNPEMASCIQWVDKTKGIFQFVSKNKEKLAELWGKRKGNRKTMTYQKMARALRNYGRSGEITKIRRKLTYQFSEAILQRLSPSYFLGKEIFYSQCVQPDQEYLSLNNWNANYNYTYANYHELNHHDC
Procedure, shortened: as §1

ELF4 = ELF4 (Homo sapiens, UniProt Q99607 1-663)
Procedure, shortened: as §1

ELK4 = biological target: T3, ELK4 (Homo sapiens, UniProt P28324-2 1-405)
T3 sequence: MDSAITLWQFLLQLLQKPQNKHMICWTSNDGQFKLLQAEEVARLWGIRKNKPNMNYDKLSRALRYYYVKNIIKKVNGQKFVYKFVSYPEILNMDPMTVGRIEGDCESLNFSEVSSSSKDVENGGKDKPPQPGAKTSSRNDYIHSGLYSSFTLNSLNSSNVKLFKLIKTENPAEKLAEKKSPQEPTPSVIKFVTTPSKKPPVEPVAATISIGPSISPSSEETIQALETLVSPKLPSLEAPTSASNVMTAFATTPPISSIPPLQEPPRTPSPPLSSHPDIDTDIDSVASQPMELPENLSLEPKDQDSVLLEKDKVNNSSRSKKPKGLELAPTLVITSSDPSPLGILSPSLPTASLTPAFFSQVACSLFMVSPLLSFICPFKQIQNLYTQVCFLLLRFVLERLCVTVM
Procedure, shortened: as §1

ETV2 = biological target: T4, ETV2 (Homo sapiens, UniProt O00321 1-342)
T4 sequence: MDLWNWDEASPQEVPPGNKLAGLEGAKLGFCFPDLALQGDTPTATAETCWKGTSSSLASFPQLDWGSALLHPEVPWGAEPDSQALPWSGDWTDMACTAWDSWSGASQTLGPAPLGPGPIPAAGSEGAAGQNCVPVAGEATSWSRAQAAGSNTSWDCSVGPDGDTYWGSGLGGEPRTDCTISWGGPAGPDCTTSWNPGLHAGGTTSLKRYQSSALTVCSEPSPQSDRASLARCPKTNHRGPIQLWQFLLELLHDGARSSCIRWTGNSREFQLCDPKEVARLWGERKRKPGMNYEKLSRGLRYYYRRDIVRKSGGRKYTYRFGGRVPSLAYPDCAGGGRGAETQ
Procedure, shortened: as §1

ELF3 = biological target: T5, ELF3 (Homo sapiens, UniProt P78545 1-371)
T5 sequence: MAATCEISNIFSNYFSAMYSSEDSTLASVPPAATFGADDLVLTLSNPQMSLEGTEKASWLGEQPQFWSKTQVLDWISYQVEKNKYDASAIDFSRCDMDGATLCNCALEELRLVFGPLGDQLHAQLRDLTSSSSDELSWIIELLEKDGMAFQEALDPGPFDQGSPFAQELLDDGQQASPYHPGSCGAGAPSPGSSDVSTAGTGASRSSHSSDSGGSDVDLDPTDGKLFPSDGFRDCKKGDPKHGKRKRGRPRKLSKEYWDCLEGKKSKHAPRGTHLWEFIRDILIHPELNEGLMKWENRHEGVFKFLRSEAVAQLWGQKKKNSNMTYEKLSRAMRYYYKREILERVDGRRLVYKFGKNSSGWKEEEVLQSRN
Procedure, shortened: as §1

ETV1 = ETV1 (Homo sapiens, UniProt P50549 1-477)
Procedure, shortened: as §1

ERF = biological target: T6, ERF (Homo sapiens, UniProt P50548 1-548)
T6 sequence: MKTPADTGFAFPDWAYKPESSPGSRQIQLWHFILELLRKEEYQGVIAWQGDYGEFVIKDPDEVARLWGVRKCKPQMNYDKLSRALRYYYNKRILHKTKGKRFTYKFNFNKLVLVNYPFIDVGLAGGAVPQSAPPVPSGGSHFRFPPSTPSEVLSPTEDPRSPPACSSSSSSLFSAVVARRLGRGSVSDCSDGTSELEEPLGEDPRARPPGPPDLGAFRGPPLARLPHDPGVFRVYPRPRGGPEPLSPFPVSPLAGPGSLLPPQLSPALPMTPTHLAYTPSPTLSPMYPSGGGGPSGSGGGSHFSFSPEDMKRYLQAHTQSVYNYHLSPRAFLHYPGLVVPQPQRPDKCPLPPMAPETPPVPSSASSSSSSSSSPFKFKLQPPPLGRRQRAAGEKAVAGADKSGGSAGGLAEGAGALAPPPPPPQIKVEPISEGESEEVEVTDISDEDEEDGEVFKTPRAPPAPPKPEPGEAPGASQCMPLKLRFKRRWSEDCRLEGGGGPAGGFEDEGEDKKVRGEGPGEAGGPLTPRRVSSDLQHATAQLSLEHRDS
Procedure, shortened: as §1

ETS2 = biological target: T7, ETS2 (Homo sapiens, UniProt P15036 1-469)
T7 sequence: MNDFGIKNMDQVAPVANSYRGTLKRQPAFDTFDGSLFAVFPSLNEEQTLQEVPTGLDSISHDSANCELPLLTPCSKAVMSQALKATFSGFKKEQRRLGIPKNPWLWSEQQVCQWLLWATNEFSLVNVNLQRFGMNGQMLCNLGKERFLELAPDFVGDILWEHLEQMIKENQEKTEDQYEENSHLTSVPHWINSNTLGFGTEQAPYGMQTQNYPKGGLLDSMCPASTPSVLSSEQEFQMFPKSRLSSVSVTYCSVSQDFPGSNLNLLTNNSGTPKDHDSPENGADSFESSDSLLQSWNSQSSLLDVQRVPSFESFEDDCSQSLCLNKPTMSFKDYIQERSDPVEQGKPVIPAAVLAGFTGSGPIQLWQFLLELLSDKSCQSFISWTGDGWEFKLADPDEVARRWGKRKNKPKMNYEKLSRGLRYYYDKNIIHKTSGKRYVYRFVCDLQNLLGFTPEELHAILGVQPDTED
Procedure, shortened: as §1

ETV7 = biological target: T8, ETV7 (Homo sapiens, UniProt Q9Y603 1-341)
T8 sequence: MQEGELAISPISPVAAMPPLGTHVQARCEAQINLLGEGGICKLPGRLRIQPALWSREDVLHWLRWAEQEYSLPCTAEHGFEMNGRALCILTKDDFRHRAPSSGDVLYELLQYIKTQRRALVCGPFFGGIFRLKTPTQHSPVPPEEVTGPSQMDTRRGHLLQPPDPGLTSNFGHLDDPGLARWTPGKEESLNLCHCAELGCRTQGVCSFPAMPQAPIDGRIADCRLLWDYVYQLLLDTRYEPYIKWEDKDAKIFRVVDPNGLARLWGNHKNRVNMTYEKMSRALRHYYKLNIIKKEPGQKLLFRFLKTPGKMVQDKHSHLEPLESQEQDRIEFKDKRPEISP
Procedure, shortened: as §1

ELF5 = biological target: T9, ELF5 (Homo sapiens, UniProt Q9UKW6-2 1-255)
T9 sequence: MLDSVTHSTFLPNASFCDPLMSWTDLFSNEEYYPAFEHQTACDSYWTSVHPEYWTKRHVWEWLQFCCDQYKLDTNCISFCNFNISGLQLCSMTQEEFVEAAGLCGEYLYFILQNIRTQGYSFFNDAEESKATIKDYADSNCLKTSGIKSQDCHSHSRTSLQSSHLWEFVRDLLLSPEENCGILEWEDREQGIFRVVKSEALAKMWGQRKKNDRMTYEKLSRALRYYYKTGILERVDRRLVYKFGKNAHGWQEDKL
Procedure, shortened: as §1

ETV3 = biological target: T10, ETV3 (Homo sapiens, UniProt P41162-2 1-143)
T10 sequence: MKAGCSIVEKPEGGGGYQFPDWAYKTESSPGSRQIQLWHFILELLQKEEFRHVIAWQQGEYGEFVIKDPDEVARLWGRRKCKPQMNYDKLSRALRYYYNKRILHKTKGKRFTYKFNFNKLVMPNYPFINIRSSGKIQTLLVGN
Procedure, shortened: as §1

ETV6 = ETV6 (Homo sapiens, UniProt P41212 1-452)
Procedure, shortened: as §1

ETV3L = biological target: T11, ETV3L (Homo sapiens, UniProt Q6ZN32 1-361)
T11 sequence: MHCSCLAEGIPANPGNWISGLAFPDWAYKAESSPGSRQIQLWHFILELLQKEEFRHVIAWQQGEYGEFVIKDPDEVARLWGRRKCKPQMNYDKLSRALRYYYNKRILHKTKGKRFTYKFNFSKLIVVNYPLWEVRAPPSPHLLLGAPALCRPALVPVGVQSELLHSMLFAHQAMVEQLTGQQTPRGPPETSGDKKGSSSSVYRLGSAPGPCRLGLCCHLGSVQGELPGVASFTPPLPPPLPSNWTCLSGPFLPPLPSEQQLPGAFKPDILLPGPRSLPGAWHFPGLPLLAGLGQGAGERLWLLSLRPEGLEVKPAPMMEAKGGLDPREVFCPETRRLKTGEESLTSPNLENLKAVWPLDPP
Procedure, shortened: as §1

SPDEF = biological target: T12, SPDEF (Homo sapiens, UniProt O95238 1-335)
T12 sequence: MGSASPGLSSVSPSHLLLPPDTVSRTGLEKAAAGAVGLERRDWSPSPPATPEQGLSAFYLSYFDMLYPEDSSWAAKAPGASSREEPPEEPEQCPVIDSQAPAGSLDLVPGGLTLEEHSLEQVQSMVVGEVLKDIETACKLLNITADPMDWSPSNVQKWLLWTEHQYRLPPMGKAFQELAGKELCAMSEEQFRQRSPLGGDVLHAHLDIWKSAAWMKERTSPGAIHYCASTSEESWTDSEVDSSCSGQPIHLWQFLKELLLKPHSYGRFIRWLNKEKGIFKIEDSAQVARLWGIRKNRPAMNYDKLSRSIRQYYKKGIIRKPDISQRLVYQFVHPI
Procedure, shortened: as §1

Sequence of ETV5 (P41161 whole entry): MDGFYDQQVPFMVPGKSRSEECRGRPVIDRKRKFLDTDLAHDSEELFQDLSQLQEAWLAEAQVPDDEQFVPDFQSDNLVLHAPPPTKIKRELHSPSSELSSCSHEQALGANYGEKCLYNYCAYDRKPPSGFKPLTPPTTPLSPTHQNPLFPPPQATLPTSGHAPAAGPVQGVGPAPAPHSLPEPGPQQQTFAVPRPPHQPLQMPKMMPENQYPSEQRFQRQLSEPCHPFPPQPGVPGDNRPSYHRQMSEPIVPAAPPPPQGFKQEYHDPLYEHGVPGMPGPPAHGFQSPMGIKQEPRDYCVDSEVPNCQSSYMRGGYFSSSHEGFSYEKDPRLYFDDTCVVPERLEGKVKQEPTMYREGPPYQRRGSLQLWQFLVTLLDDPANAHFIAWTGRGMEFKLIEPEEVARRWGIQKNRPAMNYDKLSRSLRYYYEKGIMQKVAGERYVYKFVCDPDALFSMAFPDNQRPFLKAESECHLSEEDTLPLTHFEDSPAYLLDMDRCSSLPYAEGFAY
Sequence of ETV6 (P41212 whole entry): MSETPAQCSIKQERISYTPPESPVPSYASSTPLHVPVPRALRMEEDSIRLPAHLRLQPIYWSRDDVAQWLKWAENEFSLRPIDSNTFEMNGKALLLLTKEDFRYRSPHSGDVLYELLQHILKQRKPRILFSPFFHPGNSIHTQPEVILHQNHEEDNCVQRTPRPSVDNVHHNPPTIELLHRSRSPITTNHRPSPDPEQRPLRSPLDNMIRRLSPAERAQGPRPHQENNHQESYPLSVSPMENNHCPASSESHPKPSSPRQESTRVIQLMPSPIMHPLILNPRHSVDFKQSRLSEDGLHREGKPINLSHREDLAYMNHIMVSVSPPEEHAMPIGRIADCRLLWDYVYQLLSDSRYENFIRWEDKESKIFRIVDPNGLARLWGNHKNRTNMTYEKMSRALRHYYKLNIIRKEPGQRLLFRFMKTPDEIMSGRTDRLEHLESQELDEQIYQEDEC
Sequence of ELF4 (Q99607 whole entry): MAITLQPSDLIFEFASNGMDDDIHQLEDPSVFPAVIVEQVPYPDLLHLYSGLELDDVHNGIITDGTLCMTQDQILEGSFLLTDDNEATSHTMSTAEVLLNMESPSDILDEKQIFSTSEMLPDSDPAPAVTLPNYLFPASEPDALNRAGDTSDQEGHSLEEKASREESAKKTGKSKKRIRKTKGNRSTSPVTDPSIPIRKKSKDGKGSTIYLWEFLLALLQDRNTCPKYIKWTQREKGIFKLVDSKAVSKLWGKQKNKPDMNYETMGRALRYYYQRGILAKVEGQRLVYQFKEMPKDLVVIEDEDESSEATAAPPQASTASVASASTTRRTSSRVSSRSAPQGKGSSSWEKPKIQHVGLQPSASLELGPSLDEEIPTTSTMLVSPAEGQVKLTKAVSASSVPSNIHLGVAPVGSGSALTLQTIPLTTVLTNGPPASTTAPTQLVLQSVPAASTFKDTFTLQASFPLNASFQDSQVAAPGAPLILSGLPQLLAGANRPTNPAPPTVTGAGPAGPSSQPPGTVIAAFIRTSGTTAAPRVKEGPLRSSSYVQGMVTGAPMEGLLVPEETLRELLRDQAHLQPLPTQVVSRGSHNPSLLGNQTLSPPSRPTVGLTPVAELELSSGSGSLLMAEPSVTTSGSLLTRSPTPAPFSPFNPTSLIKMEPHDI
Sequence of ETV1 (P50549 whole entry): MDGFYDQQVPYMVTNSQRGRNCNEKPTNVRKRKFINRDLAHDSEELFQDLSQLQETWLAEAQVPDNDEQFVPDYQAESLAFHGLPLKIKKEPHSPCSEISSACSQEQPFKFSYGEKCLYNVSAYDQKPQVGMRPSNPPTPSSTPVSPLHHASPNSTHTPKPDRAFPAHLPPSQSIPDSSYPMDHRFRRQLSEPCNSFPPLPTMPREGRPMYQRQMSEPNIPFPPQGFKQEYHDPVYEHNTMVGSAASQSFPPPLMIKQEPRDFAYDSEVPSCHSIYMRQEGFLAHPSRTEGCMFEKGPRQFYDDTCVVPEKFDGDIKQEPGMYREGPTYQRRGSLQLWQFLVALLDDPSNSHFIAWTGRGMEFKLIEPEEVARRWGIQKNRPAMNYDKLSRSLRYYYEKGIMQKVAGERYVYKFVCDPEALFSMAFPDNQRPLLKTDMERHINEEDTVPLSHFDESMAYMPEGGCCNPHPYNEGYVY

Sequence	binding signal (FEV)	binding signal (ETV5)	binding signal (SPIC)	binding signal (ELF4)	binding signal (ELK4)	binding signal (ETV2)	binding signal (ELF3)	binding signal (ETV1)	binding signal (ERF)	binding signal (ETS2)	binding signal (ETV7)	binding signal (ELF5)	binding signal (ETV3)	binding signal (ETV6)	binding signal (ETV3L)	binding signal (SPDEF)
CAACAA	1.05 fold enrichment (6-mer frequency, TF over GST control)	1.02 fold enrichment (6-mer frequency, TF over GST control)	1.06 fold enrichment (6-mer frequency, TF over GST control)	1.13 fold enrichment (6-mer frequency, TF over GST control)	1.02 fold enrichment (6-mer frequency, TF over GST control)	1.08 fold enrichment (6-mer frequency, TF over GST control)	1.2 fold enrichment (6-mer frequency, TF over GST control)	1.05 fold enrichment (6-mer frequency, TF over GST control)	1.05 fold enrichment (6-mer frequency, TF over GST control)	1.08 fold enrichment (6-mer frequency, TF over GST control)	1.02 fold enrichment (6-mer frequency, TF over GST control)	1.03 fold enrichment (6-mer frequency, TF over GST control)	1.08 fold enrichment (6-mer frequency, TF over GST control)	1.01 fold enrichment (6-mer frequency, TF over GST control)		
TCGCCG	1.26 fold enrichment (6-mer frequency, TF over GST control)	1.03 fold enrichment (6-mer frequency, TF over GST control)	1.09 fold enrichment (6-mer frequency, TF over GST control)	1.21 fold enrichment (6-mer frequency, TF over GST control)	1.3 fold enrichment (6-mer frequency, TF over GST control)	1.2 fold enrichment (6-mer frequency, TF over GST control)	1.21 fold enrichment (6-mer frequency, TF over GST control)	1.37 fold enrichment (6-mer frequency, TF over GST control)	1.38 fold enrichment (6-mer frequency, TF over GST control)	1.26 fold enrichment (6-mer frequency, TF over GST control)		1.15 fold enrichment (6-mer frequency, TF over GST control)	1.2 fold enrichment (6-mer frequency, TF over GST control)	1.13 fold enrichment (6-mer frequency, TF over GST control)	1.25 fold enrichment (6-mer frequency, TF over GST control)	1.01 fold enrichment (6-mer frequency, TF over GST control)
TGCTGT	1.01 fold enrichment (6-mer frequency, TF over GST control)	1.06 fold enrichment (6-mer frequency, TF over GST control)	1.18 fold enrichment (6-mer frequency, TF over GST control)	1.06 fold enrichment (6-mer frequency, TF over GST control)	1.19 fold enrichment (6-mer frequency, TF over GST control)	1.15 fold enrichment (6-mer frequency, TF over GST control)	1.12 fold enrichment (6-mer frequency, TF over GST control)	1.17 fold enrichment (6-mer frequency, TF over GST control)	1.08 fold enrichment (6-mer frequency, TF over GST control)	1.15 fold enrichment (6-mer frequency, TF over GST control)	1.13 fold enrichment (6-mer frequency, TF over GST control)			1.03 fold enrichment (6-mer frequency, TF over GST control)		
